# This is part of a sample that, as a whole, favours compounds with a hit. Of some 83,000 tested, about 20% had one in any assay.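 Assay: single dose, 48 h. Readout: percent growth (0 = no net growth; negative = cell death). Active: <10.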 Activity calls are given as the source filed them.
# Test system: MDA-MB-468 breast
# Test: NCI-60 one-dose screen, 48 h (100 = growth as untreated, 0 = no growth, -100 = all killed)
# Conditions: 10 µM unless noted
row,Structure (SMILES),growth
1,CCOC(=O)c1cc(CC)sc1NC(=O)CC(C)=O,57.2% (inactive)
2,COc1ccc(C2=NN(C=O)C(c3cccc(Nc4ccnc5cc(Cl)ccc45)c3)C2)cc1 (stereo not drawn),-3.92% (active)
3,CC(=O)c1ccc(N=C(C#N)C2=C(O)c3ccccc3C2=O)cc1,94.5% (inactive)
